For this assay, the system named is A673/TR/shEF. As to the kind of experiment: cell viability (LOESS-normalised, relative to median of negative controls) (log2 ratio); higher = more viable cells (less compound effect), active = hit call of the paper (over 3 MAD below the median). The settings on record: treatment time: 72 h. Put shortly: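 Viability of A673/TR/shEF Ewing sarcoma cells was determined by CellTiter-Glo luminescence. The cells, at 1,500 per well in 384-well plates, were grown with or without doxycycline from 24 h before compound addition to switch on EWS-FLI1 shRNA knockdown, then exposed for three days to library compounds at two or more concentrations or to DMSO controls. Signals were LOESS-corrected plate by plate, normalised to the negative-control median and log2-transformed.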

The mark [1] stands for this setting: 0.103 µM, library screen: screen3, EWS-FLI1 expression: high (no doxycycline).
[2] abbreviates: 0.103 µM, library screen: screen3, EWS-FLI1 expression: low (doxycycline-induced shRNA knockdown).
[3] abbreviates: 0.25 µM, library screen: screen1, EWS-FLI1 expression: high (no doxycycline).
[4] abbreviates: 0.25 µM, library screen: screen1, EWS-FLI1 expression: low (doxycycline-induced shRNA knockdown).
Setting [5] is: 0.25 µM, library screen: screen2, EWS-FLI1 expression: high (no doxycycline).
Where [6] appears, read: 0.25 µM, library screen: screen2, EWS-FLI1 expression: low (doxycycline-induced shRNA knockdown).
The mark [7] stands for this setting: 0.308 µM, library screen: screen3, EWS-FLI1 expression: high (no doxycycline).
Setting [8] is: 0.308 µM, library screen: screen3, EWS-FLI1 expression: low (doxycycline-induced shRNA knockdown).
[9] abbreviates: 0.926 µM, library screen: screen3, EWS-FLI1 expression: high (no doxycycline).
[10] abbreviates: 0.926 µM, library screen: screen3, EWS-FLI1 expression: low (doxycycline-induced shRNA knockdown).
Setting [11] is: 2.5 µM, library screen: screen1, EWS-FLI1 expression: high (no doxycycline).
Where [12] appears, read: 2.5 µM, library screen: screen1, EWS-FLI1 expression: low (doxycycline-induced shRNA knockdown).
[13] abbreviates: 2.5 µM, library screen: screen2, EWS-FLI1 expression: high (no doxycycline).
The mark [14] stands for this setting: 2.5 µM, library screen: screen2, EWS-FLI1 expression: low (doxycycline-induced shRNA knockdown).
[15] abbreviates: 2.8 µM, library screen: screen3, EWS-FLI1 expression: high (no doxycycline).
Setting [16] is: 2.8 µM, library screen: screen3, EWS-FLI1 expression: low (doxycycline-induced shRNA knockdown).
[17] abbreviates: 8.3 µM, library screen: screen3, EWS-FLI1 expression: high (no doxycycline).
Setting [18] is: 8.3 µM, library screen: screen3, EWS-FLI1 expression: low (doxycycline-induced shRNA knockdown).
Setting [19] is: 25 µM, library screen: screen3, EWS-FLI1 expression: high (no doxycycline).
Where [20] appears, read: 25 µM, library screen: screen3, EWS-FLI1 expression: low (doxycycline-induced shRNA knockdown).
Where [21] appears, read: 0.025 µM, library screen: screen1, EWS-FLI1 expression: high (no doxycycline).
[22] abbreviates: 0.025 µM, library screen: screen1, EWS-FLI1 expression: low (doxycycline-induced shRNA knockdown).
Setting [23] is: 25 µM, library screen: screen1, EWS-FLI1 expression: high (no doxycycline).
Where [24] appears, read: 25 µM, library screen: screen1, EWS-FLI1 expression: low (doxycycline-induced shRNA knockdown).

Each structure is given as a SMILES string. The campaign covered roughly 3,200 compounds. About 300 (9.4%) showed activity. The entries come from a sample that favours actives as a whole.

For the molecule `CN1/C(=C(\O)Nc2ccccn2)C(=O)c2ccccc2S1(=O)=O`, the “cell viability (log2)” value is, setting by setting: under setting [1], 0.0972 (inactive); under setting [2], 0.122 (inactive); under setting [3], -0.035 (inactive); under setting [4], 0.0628 (inactive); under setting [5], 0.14 (inactive); under setting [6], 0.0798 (inactive). Besides, the “cell viability (log2)” value reads like this: under setting [7], 0.121 (inactive); under setting [8], 0.145 (inactive); under setting [9], 0.194 (inactive); under setting [10], 0.0843 (inactive); under setting [11], 0.139 (inactive); under setting [12], 0.148 (inactive). For the same molecule, the “cell viability (log2)” value runs as follows: under setting [13], 0.135 (inactive); under setting [14], 0.0591 (inactive); under setting [15], 0.173 (inactive); under setting [16], 0.0997 (inactive); under setting [17], 0.146 (inactive); under setting [18], 0.0703 (inactive). Further, the “cell viability (log2)” value runs as follows: under setting [19], 0.152 (inactive); under setting [20], 0.0778 (inactive).

As for `Nc1nc(Nc2ccccc2)nc2c1ncn2C1O[C@H](CO)[C@@H](O)[C@H]1O` (stereo partly specified), the “cell viability (log2)” value is 0.161 (inactive) under setting [5], 0.05 (inactive) under setting [6], 0.213 (inactive) under setting [13] and -0.0193 (inactive) under setting [14].

On to `Nc1cccc(-c2cc3c(Oc4cccc(O)c4)ncnc3[nH]2)c1`, for which the “cell viability (log2)” value runs as follows: under setting [1], 0.136 (inactive); under setting [2], 0.0102 (inactive); under setting [7], 0.0422 (inactive); under setting [8], 0.0346 (inactive); under setting [9], 0.0247 (inactive); under setting [10], 0.00411 (inactive). Further, the “cell viability (log2)” value was -0.00369 (inactive) under setting [15]; 0.0285 (inactive) under setting [16]; -0.0241 (inactive) under setting [17]; 0.0796 (inactive) under setting [18]; -0.494 (active) under setting [19]; -0.321 (active) under setting [20].

Regarding `O=C(O)C1(O)C[C@@H](O)C(O)[C@H](O)C1` (stereo partly specified), the “cell viability (log2)” value is 0.068 (inactive) under setting [3], -0.0312 (inactive) under setting [4], 0.121 (inactive) under setting [11] and -0.0156 (inactive) under setting [12].

For `CC(=O)O[C@H]1C[C@@H](OC(C)=O)C(C)(C)[C@@H]2C[C@@H](OC(C)=O)[C@]3(C)[C@H](CC[C@@]4(C)[C@H](c5ccoc5)OC(=O)[C@H]5O[C@@]534)[C@@]12C`, the “cell viability (log2)” value under setting [3] was -0.0343 (inactive), the “cell viability (log2)” value under setting [4] was 0.0186 (inactive), the “cell viability (log2)” value under setting [11] is 0.075 (inactive) and the “cell viability (log2)” value under setting [12] is 0.143 (inactive).

On to `N#CC(C#N)=C(N)/C(C#N)=C/c1ccc2[nH]ccc2c1`, for which the “cell viability (log2)” value reads like this: under setting [21], 0.369; under setting [22], 0.0769 (inactive); under setting [3], 0.269 (inactive); under setting [4], 0.0358 (inactive); under setting [11], -0.421 (active); under setting [12], 0.0519 (inactive). The “cell viability (log2)” value reads like this: under setting [23], -0.203 (active); under setting [24], 0.0138 (inactive).

Regarding `COc1cc(/C=C(\C#N)C(N)=O)cc(CSc2nc3ccccc3s2)c1O`, the “cell viability (log2)” value was 0.119 (inactive) under setting [21]; 0.0154 (inactive) under setting [22]; 0.2 (inactive) under setting [3]; -0.0796 (inactive) under setting [4]; 0.0235 (inactive) under setting [11]; 0.0635 (inactive) under setting [12]. Further, the “cell viability (log2)” value was -0.058 (inactive) under setting [23] and -0.0713 (inactive) under setting [24].

For `N#CC(C#N)=C(N)/C(C#N)=C/c1cc(O)c(O)c(O)c1`, the “cell viability (log2)” value under setting [21] was determined as 0.289; the “cell viability (log2)” value under setting [22] was -0.0659 (inactive); the “cell viability (log2)” value under setting [3] was 0.296; the “cell viability (log2)” value under setting [4] is -0.0126 (inactive); the “cell viability (log2)” value under setting [5] is 0.21 (inactive); the “cell viability (log2)” value under setting [6] was 0.0773 (inactive). The “cell viability (log2)” value is -0.312 (active) under setting [11]; 0.0388 (inactive) under setting [12]; 0.23 (inactive) under setting [13]; 0.0527 (inactive) under setting [14]; -0.175 (active) under setting [23]; 0.0813 (inactive) under setting [24].

On to `N#CC(C#N)=C(N)/C(C#N)=C/c1ccc(O)cc1`, for which the “cell viability (log2)” value runs as follows: under setting [5], 0.137 (inactive); under setting [6], 0.116 (inactive); under setting [13], 0.199 (inactive); under setting [14], 0.0447 (inactive).

Source of the values: the supplement of paper PMC6089552.
